# PubChem BioAssay (Tox21)
# Inconclusive results are not listed. Active and inactive are the calls of the source. Calls come from the whole dose curve; as a rule, active = well fitted inhibition curve with a large enough effect in the signal ratio in the repeat runs (not every such curve was filed as active); inconclusive = weak or mixed curves, or effect the other way; inactive = no such curve, though single readings can be large or run the other way; the % refers to the signal ratio.
# Molecular target: Peroxisome proliferator-activated receptor delta (Homo sapiens) (UniProt Q03181)
# Sequence (Q03181 whole entry, looked up): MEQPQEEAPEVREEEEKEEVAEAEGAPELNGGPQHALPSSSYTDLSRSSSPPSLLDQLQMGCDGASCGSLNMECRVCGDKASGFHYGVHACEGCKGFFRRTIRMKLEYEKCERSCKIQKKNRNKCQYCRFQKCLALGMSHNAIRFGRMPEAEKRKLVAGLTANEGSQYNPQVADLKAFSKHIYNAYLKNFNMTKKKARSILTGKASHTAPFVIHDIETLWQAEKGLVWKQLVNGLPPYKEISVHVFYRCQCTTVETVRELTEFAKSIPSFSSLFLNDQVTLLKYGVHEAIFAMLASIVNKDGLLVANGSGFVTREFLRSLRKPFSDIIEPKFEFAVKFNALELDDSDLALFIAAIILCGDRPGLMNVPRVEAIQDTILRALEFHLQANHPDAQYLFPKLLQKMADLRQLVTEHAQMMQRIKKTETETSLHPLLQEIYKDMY
# Assay: qHTS assay to identify small molecule antagonists of the peroxisome proliferator-activated receptor delta (PPARd) signaling pathway (AID 743215);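 note: cells stimulated with agonist L165041 at 300 nM final during compound exposure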
# Settings: HEK293H PPARd-UAS-bla, beta-lactamase FRET ratio, antagonist, 17 h; series mostly up to 62 µM
# Excerpt: U.S. Tox21 Program National Center for Advancing Translational Sciences [NCATS] NIH Chemical Genomics Center [NCGC] U.S. Environmental Protection Agency [EPA] National Institutes of Environmental Health Sciences [NIEHS] National Toxicology Program [NTP] U.S. Food and Drug Administration [FDA] Tox21 Assay Overview: The peroxisome proliferator-activated receptors (PPARs) are lipid-activated transcription factors of the nuclear receptor superfamily with three distinct subtypes namely PPAR alpha, PPAR delta (PPARd) and PPAR gamma. All these subtypes heterodimerizes with Retinoid X receptor (RXR) and have different physiological functions. […] To identify the compounds that inhibit PPAR-delta signaling, GeneBLAzer PPAR delta UAS-bla HEK293H cell line (Invitrogen, Carlsbad, CA, USA) containing a beta-lactamase reporter gene under the control of an Upstream Activator Sequence (UAS) was used to screen the Tox21 compound library.
# Tox21 Assay Protocol Summary: PPARd-bla cells were dispensed at 3000 cells/5uL/well in 1536-well black wall/clear bottom plates using a Multidrop Combi (Thermo Fisher Scientific, Waltham, MA) dispenser. After the assay plates were incubated at 37 C and 5% CO2 for 5 h, 23 nL of compounds dissolved in DMSO, positive controls or DMSO only was transferred to the assay plate by a Pintool station (Kalypsys, San Diego, CA), followed by addition of 1ul L165041 (300 nM, final concentration in the wells). The assay plates were incubated at 37 C for 17 h, and then 1 uL of LiveBLAzerTM B/G FRET substrate was added using a Bioraptr Flying Reagent Dispenser (FRD) workstation (Beckman Coulter, Indianapolis, IN, USA). The assay plates were incubated at room temperature for 2 h and fluorescence intensity was measured by an Envision plate reader (PerkinElmer, Shelton, CT).
row,Structure (SMILES),outcome
1,CCOP(=S)(OCC)Oc1ccc2c(C)c(Cl)c(=O)oc2c1,inactive
2,O=C(O)CC(O)(CC(=O)O)C(=O)O,inactive
3,COCC(=O)N(c1c(C)cccc1C)C(C)C(=O)OC (configuration not stated),inactive
4,CCCn1cc[n+](C)c1,inactive
5,O=C(O)C(Cl)Cl,inactive
6,CCCCCCCCCCCCCCCCn1cc[n+](C)c1,inactive
7,COP(=O)(OC)C(O)C(Cl)(Cl)Cl (configuration not stated),inactive
8,Oc1ccccc1-c1ccccc1,inactive
9,O=C(O)COc1ccc(Cl)cc1Cl,inactive
10,O=P1(N(CCCl)CCCl)NCCCO1 (configuration not stated),inactive
11,CCC[N+]1(C)CCCC1,inactive
12,Cc1cc(Cl)ccc1N,inactive
13,Nc1ccc(Cl)cc1,inactive
14,C[N+](C)(C)Cc1ccccc1,inactive
15,CC(Cl)(Cl)C(=O)O,inactive
16,CCC(=O)C(CC(C)N(C)C)(c1ccccc1)c1ccccc1 (configuration not stated),inactive
17,COc1ccc(N)cc1,inactive
18,O=C(O)C(Cl)(Cl)Cl,inactive
19,COP(=O)(OC)OC=C(Cl)Cl,inactive
20,C1CCC(NC2CCCCC2)CC1,inactive
21,OCCOc1ccccc1,inactive
22,CNC,inactive
